Data taken from ChEMBL document CHEMBL1961873, “Compounds: GSK PKIS; Assays: Nanosyn kinase panel” (2012).

How the values were obtained:
[1] = biological target: Sphingosine kinase 1 (Homo sapiens) (UniProt Q9NYA1); settings: at 1 µM;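 note: mean SPHK1 inhibition value reported from the GSK PKIS kinase panel screen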
[2] = biological target: T1, Sphingosine kinase 2 (Homo sapiens) (UniProt Q9NRA0); settings: at 0.1 µM
T1 sequence (whole entry): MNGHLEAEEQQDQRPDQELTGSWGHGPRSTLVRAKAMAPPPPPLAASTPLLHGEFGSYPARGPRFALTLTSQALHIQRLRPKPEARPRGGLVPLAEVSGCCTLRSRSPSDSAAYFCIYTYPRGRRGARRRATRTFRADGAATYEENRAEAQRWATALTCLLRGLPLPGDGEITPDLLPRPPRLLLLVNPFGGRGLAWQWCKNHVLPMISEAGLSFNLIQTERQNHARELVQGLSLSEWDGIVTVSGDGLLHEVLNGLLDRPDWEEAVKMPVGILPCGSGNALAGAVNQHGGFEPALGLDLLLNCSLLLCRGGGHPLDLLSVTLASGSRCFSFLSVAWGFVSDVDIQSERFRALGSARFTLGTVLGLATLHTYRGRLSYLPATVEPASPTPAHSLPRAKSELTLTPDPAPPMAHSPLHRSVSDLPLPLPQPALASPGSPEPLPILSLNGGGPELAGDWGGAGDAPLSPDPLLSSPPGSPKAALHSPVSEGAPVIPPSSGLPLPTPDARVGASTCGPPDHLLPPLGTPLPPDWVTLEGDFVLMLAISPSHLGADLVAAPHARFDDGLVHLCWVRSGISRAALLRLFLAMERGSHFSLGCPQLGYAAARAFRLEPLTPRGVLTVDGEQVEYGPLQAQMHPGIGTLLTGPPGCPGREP

[3] = biological target: T1, Sphingosine kinase 2 (Homo sapiens); settings: at 1 µM
[4] = biological target: Casein kinase II subunit alpha (Homo sapiens) (UniProt P68400); settings: at 0.1 µM
[5] = biological target: Casein kinase II subunit alpha (Homo sapiens) (UniProt P68400); settings: at 1 µM
[6] = biological target: T2, Inhibitor of nuclear factor kappa-B kinase subunit alpha (Homo sapiens) (UniProt O15111); settings: at 0.1 µM
T2 sequence (whole entry): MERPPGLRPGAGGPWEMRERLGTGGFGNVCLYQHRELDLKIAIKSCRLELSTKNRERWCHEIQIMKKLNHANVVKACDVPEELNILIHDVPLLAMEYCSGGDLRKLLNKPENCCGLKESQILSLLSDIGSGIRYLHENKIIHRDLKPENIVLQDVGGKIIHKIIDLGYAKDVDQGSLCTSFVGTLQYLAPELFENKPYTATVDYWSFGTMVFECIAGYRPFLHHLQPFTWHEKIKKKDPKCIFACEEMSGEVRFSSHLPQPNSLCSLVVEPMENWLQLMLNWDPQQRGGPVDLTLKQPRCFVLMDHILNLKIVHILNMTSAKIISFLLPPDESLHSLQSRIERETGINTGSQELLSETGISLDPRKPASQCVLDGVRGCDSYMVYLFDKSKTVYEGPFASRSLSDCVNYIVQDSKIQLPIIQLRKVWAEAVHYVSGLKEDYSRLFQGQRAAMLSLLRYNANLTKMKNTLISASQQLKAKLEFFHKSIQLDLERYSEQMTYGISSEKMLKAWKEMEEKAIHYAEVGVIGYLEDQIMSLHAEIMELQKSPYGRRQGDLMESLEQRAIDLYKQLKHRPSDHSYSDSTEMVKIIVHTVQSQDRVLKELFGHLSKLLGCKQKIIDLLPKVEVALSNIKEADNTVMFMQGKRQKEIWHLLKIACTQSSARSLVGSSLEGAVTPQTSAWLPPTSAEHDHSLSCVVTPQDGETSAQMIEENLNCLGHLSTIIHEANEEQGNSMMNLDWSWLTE

[7] = biological target: T2, Inhibitor of nuclear factor kappa-B kinase subunit alpha (Homo sapiens); settings: at 1 µM
[8] = biological target: T3, Inhibitor of nuclear factor kappa-B kinase subunit beta (Homo sapiens) (UniProt O14920); settings: at 0.1 µM
T3 sequence (whole entry): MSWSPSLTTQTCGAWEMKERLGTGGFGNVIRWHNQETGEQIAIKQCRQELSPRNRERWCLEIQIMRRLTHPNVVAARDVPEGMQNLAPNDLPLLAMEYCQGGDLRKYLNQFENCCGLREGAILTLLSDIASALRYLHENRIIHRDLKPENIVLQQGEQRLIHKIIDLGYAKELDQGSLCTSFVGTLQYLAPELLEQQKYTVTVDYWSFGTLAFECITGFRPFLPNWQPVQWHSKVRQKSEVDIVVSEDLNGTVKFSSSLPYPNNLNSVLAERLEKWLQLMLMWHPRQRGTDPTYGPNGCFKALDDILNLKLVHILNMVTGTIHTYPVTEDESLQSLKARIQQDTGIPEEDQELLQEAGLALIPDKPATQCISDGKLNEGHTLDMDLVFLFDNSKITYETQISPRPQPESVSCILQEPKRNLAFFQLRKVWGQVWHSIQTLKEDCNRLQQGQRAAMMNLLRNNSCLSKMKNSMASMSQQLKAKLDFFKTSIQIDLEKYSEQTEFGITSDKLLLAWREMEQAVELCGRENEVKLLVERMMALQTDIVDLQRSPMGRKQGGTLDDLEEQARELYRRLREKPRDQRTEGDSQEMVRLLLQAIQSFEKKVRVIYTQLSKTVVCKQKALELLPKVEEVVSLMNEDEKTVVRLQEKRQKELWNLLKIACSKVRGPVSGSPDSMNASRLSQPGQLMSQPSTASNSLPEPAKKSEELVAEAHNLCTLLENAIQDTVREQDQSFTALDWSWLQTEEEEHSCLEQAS

[9] = biological target: T3, Inhibitor of nuclear factor kappa-B kinase subunit beta (Homo sapiens); settings: at 1 µM
[10] = biological target: T4, Inhibitor of nuclear factor kappa-B kinase subunit epsilon (Homo sapiens) (UniProt Q14164); settings: at 0.1 µM
T4 sequence (whole entry): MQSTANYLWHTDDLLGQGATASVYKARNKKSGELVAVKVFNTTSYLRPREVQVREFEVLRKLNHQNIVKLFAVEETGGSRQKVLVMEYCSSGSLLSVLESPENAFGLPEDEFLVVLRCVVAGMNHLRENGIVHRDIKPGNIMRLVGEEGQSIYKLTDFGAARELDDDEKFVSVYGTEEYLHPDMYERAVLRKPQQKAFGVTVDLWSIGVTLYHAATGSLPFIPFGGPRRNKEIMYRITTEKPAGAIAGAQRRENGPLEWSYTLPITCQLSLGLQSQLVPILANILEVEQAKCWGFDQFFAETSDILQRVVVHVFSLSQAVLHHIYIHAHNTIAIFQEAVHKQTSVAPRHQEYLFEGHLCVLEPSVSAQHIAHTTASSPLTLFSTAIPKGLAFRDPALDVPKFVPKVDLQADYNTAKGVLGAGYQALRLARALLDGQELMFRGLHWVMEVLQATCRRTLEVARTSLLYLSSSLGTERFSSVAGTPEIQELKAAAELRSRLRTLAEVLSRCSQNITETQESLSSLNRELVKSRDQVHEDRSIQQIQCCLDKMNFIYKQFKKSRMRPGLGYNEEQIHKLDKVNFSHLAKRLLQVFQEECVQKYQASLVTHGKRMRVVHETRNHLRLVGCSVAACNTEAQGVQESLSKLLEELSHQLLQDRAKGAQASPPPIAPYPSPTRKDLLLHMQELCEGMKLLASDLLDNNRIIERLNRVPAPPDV

[11] = biological target: T4, Inhibitor of nuclear factor kappa-B kinase subunit epsilon (Homo sapiens); settings: at 1 µM
[12] = biological target: T5, Serine/threonine-protein kinase Nek1 (Homo sapiens) (UniProt Q96PY6); settings: at 0.1 µM
T5 sequence (whole entry): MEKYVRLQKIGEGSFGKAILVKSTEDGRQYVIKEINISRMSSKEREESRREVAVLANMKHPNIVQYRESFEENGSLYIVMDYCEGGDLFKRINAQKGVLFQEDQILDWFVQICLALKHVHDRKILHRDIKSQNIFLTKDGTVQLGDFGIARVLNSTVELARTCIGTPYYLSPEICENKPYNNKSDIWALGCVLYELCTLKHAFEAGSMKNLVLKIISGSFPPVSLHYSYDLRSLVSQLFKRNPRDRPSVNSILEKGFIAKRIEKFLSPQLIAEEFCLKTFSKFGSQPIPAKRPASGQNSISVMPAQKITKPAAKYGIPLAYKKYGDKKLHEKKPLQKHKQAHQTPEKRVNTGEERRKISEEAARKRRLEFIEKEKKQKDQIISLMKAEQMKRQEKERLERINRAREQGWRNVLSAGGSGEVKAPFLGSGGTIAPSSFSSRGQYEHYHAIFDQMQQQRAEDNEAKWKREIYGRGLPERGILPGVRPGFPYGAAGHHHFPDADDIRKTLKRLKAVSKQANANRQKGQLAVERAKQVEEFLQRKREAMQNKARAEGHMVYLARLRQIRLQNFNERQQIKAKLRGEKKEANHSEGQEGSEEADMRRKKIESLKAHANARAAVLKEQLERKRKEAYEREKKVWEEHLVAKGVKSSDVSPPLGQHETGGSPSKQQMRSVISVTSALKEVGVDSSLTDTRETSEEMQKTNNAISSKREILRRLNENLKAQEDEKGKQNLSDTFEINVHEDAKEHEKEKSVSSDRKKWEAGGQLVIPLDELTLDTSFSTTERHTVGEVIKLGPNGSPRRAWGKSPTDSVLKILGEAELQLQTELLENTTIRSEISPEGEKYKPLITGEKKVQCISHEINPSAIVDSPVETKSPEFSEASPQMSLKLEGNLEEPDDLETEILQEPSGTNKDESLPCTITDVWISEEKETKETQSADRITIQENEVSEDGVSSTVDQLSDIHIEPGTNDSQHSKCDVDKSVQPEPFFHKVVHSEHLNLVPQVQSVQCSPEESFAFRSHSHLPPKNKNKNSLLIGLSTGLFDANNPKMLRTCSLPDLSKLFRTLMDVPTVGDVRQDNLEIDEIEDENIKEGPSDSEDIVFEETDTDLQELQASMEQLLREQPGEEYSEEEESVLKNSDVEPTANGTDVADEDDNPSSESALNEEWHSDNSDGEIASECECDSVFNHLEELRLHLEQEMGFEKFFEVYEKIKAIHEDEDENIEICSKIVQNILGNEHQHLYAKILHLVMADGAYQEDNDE

[13] = biological target: T5, Serine/threonine-protein kinase Nek1 (Homo sapiens); settings: at 1 µM
[14] = biological target: T6, Serine/threonine-protein kinase Nek2 (Homo sapiens) (UniProt P51955); settings: at 0.1 µM
T6 sequence (whole entry): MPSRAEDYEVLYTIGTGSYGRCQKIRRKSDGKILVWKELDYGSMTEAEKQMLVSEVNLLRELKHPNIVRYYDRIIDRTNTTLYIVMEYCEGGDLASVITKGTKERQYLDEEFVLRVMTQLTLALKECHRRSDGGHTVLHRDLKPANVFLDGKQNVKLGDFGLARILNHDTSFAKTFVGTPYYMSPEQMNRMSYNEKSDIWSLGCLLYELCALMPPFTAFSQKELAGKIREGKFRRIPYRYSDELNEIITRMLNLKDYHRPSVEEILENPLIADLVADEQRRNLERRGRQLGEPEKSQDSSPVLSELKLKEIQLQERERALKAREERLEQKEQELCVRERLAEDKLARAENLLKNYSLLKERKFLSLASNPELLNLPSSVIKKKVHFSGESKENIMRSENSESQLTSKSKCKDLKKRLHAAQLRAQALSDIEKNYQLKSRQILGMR

[15] = biological target: T6, Serine/threonine-protein kinase Nek2 (Homo sapiens); settings: at 1 µM
[16] = biological target: Serine/threonine-protein kinase Nek6 (Homo sapiens) (UniProt Q9HC98); settings: at 0.1 µM
[17] = biological target: Serine/threonine-protein kinase Nek6 (Homo sapiens) (UniProt Q9HC98); settings: at 1 µM
[18] = biological target: Serine/threonine-protein kinase Nek7 (Homo sapiens) (UniProt Q8TDX7); settings: at 0.1 µM
[19] = biological target: Serine/threonine-protein kinase Nek7 (Homo sapiens) (UniProt Q8TDX7); settings: at 1 µM
[20] = biological target: T7, Serine/threonine-protein kinase Nek9 (Homo sapiens) (UniProt Q8TD19); settings: at 0.1 µM;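 note: reported value is the mean percent inhibition of NEK9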
T7 sequence (whole entry): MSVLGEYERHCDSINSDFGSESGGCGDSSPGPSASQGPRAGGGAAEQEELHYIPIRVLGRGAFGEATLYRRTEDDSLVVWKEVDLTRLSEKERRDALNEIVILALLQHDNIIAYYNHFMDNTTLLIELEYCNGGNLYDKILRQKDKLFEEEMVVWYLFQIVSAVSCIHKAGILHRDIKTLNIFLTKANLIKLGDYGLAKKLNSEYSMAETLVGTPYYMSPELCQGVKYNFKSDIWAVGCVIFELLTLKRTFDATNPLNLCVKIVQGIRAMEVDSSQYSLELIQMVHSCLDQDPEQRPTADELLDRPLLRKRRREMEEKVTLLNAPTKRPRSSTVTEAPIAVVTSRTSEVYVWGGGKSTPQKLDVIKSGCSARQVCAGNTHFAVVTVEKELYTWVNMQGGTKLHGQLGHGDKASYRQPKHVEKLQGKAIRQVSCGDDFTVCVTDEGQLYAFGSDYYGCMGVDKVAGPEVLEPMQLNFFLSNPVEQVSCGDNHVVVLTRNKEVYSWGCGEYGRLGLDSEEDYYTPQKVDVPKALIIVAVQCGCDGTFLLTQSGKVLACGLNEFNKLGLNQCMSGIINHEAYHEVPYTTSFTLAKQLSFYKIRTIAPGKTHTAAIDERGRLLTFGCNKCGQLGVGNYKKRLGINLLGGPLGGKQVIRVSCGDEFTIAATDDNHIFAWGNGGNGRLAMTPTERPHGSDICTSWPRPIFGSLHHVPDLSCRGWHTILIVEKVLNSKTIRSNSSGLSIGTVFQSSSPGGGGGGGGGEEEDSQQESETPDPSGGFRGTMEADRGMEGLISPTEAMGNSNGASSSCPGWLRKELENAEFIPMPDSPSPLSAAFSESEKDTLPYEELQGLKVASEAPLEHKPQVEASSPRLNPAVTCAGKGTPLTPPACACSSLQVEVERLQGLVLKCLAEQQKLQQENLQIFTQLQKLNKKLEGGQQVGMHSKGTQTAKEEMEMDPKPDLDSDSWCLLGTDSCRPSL

Sequence of Serine/threonine-protein kinase Nek7 (Homo sapiens) (Q8TDX7 whole entry, looked up): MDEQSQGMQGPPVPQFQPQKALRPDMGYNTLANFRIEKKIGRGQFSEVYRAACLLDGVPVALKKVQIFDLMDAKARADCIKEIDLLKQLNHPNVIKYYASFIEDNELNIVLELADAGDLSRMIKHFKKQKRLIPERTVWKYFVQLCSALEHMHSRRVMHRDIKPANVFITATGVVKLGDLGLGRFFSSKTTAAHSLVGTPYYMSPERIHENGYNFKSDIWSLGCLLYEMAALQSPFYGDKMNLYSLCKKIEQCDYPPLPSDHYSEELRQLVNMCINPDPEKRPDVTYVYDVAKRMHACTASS
Sequence of Serine/threonine-protein kinase Nek6 (Homo sapiens) (Q9HC98 whole entry): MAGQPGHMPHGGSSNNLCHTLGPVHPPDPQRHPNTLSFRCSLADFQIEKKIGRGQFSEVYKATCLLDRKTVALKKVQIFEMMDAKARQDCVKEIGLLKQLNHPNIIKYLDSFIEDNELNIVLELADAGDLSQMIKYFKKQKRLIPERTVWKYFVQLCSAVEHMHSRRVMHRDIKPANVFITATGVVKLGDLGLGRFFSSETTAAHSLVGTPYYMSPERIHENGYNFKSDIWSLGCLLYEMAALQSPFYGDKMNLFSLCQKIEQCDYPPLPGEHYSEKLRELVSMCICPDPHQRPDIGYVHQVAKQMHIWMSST
Sequence of Casein kinase II subunit alpha (Homo sapiens) (P68400 whole entry, looked up): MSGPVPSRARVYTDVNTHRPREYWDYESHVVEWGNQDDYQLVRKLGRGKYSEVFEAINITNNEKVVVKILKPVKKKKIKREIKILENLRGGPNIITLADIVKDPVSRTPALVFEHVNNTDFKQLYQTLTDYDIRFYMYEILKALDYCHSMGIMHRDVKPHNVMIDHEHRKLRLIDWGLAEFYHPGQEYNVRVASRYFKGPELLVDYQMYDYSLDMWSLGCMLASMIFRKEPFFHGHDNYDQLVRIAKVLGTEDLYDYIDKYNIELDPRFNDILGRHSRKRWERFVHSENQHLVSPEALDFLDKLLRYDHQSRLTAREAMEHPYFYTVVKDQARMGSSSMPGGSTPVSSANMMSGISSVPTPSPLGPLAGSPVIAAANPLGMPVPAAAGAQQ
Sequence of Sphingosine kinase 1 (Homo sapiens) (Q9NYA1 whole entry): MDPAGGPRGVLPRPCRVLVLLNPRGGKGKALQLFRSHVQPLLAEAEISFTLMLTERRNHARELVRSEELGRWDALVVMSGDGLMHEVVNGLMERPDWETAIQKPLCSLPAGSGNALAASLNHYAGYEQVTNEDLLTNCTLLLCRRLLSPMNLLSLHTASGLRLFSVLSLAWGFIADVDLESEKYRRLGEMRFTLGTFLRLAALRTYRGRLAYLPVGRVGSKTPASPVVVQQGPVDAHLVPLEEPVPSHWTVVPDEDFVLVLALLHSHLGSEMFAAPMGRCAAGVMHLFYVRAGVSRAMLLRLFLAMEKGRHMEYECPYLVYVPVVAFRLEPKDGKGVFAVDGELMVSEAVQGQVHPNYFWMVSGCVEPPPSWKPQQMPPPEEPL

SMILES	inhibition [1]	inhibition [2]	inhibition [3]	inhibition [4]	inhibition [5]	inhibition [6]	inhibition [7]	inhibition [8]	inhibition [9]	inhibition [10]	inhibition [11]	inhibition [12]	inhibition [13]	inhibition [14]	inhibition [15]	inhibition [16]	inhibition [17]	inhibition [18]	inhibition [19]	inhibition [20]
C[C@@H](Oc1cc(-n2cnc3ccc(OC4CCN(C)CC4)cc32)sc1C(N)=O)c1ccccc1Cl	-0.63%	-0.31%	-1.96%	8.71%	7.82%	6.24%	7.13%	7.4%	4.96%	5.46%	6.16%	9.13%	38.1%	10.1%	39.5%	-0.34%	2.21%	3.24%	8.62%	62%
CCc1cccc(CC)c1/C=C/c1cncc(C(=O)NC)c1	-1.72%	0.98%	1.95%	-0.28%	-1.26%	-2.82%	-5.51%	4.86%	2.91%	1.34%	3.78%	1.27%	1.92%	3.4%	3.05%	0.31%	0.68%	2.82%	2.39%	8.92%
